Test results taken from ChEMBL document CHEMBL4888484, “Replenishing the malaria drug discovery pipeline: Screening and hit evaluation of the MMV Hit Generation Library 1 (HGL1) against asexual blood stage Plasmodium falciparum ,using a nano luciferase reporter read-out” (2022).
Out of some 4,800 compounds screened, about 410 (8.5%) showed an effect of 50% or more. The entries come from a sample that favours strong results as a whole.

What follows are compounds tested on Plasmodium falciparum (assay: Confirmatory screen in NF54 pLDH assay, in single point, at 2uM, 72h). Details: timepoint 72 hour.
Assay type: functional, Erythrocyte
For `CCn1cc([C@H](CC(=O)N2CCN(Cc3ccc4c(c3)OCO4)CC2)c2cccc(OC)c2)c2ccccc21`, the “% Inhibition” value was 2%. With `O=C(Cc1c[nH]c2ccccc12)N1CCc2ccccc2C1` the “% Inhibition” value was -17%. `O=C(NCCc1cccnc1)OCC(F)(F)F` was tested, and the “% Inhibition” value was -19%. With `CN(C)c1nc(N)cc(-c2cccc3cccnc23)n1` the “% Inhibition” value was 55%. In the case of `C[C@@]1(C(=O)NCc2ccccc2)Cn2nc(-c3ccccc3)cc2C(=O)N1c1ccc2c(c1)OCCO2`, the “% Inhibition” value is reported as 36%. In the case of `Cc1nnc(Cn2nnc(C(=O)NCC3(CC(C)C)CCC3)c2C)o1`, the “% Inhibition” value is reported as -24%. In the case of `Cc1nonc1NC(=O)CCCC1CCCC1`, the “% Inhibition” value is reported as 8%. In the case of `CS(=O)(=O)N1CCC(C(=O)Nc2c(C(N)=O)sc3nc(C(F)F)cc(C4CC4)c23)CC1`, the “% Inhibition” value is reported as 5%. `O=C(OCc1cncs1)c1ccccc1` was tested, and the “% Inhibition” value was 10%. `COC(=O)C1=C(C(=O)OC)SC(=C2C(=S)C(C)(C)N(C(=O)COc3ccc4ccccc4c3)c3ccccc32)S1` was tested, and the “% Inhibition” value was 7%. With `O=S(=O)(N[C@H]1CCc2nnc(-c3ccc(F)cc3)n2C1)c1cccnc1` the “% Inhibition” value was 13%. With `Cc1ccc(C(=O)C[n+]2cc(-c3ccc(-c4ccccc4)cc3)n(C)c2N)cc1` the “% Inhibition” value was 4%. `Brc1cccc2c1OCC[C@@H]2Nc1ncnc2nc[nH]c12` was tested, and the “% Inhibition” value was 4%. With `CC1CCC2C(CCC(C)N2C(=O)c2cc3nc4c(c(C(F)(F)F)n3n2)CCc2ccccc2-4)C1` (configuration not stated) the “% Inhibition” value was 1%. For `COc1cccc(-c2nc3n(c2C(=O)Nc2ccccc2C#N)CCS3(=O)=O)c1`, the “% Inhibition” value was 9%. With `Cc1ccccc1Cn1cnc2c1c(=O)n(C1CCCCC1)c(=O)n2-c1ccccc1Cl` the “% Inhibition” value was 82%. In the case of `COc1ccccc1NC(=O)CC1CS(=O)(=O)CC1CC(=O)Nc1ccccc1OC` (configuration not stated), the “% Inhibition” value is reported as 13%. For `C=CCNC(=O)CCC(=O)NCc1ccco1`, the “% Inhibition” value was 13%. For `CCOC(=O)N1CCC(NC(=O)c2cn[nH]c2-c2ccc(OCC)c(Cl)c2)CC1`, the “% Inhibition” value was 10%. In the case of `C[C@@H](C1CCCC1)N1C(=O)NC(CC(F)(F)F)C1=O` (some centres not stated), the “% Inhibition” value is reported as -23%. With `CC(C)C[C@@H]1N[C@H](C(=O)NCCN(C)C)Cc2c[nH]c3cccc1c23` the “% Inhibition” value was -19%. In the case of `Cc1ccc(S(=O)(=O)N2CCC[C@H](C(=O)NCc3cccc(NC(=O)N4CCCC4)c3)C2)s1`, the “% Inhibition” value is reported as 8%. With `Cc1ccc(CN2C(=O)NC3(CCCCC3C)C2=O)c(OCC2CCOC2)c1` (configuration not stated) the “% Inhibition” value was 6%. `CCN1c2cc(C(=O)NCc3ccccc3)ccc2C(=O)N2CCCC[C@H]21` was tested, and the “% Inhibition” value was 7%. For `CCN1C(=O)c2ccccc2N2C(=O)CC[C@@]12C(=O)Nc1cccc(OC)c1`, the “% Inhibition” value was 96%. In the case of `Cc1cnc(CC[C@H]2CCCN2C(=O)CCCc2ccccc2)n1C`, the “% Inhibition” value is reported as 10%. For `FC(F)(F)c1cnc(N2CCOC3(CCOCC3)CC2)s1`, the “% Inhibition” value was 9%. In the case of `Cc1ccc(-c2cc(O)cc(CC[C@H]3CCCCN3)c2)c(C)n1`, the “% Inhibition” value is reported as 66%. With `CCOc1cccc(NCc2c(N)ncnc2OC)c1` the “% Inhibition” value was 13%. With `Cc1cnccc1NCCNCc1cccc(O)c1Cl` the “% Inhibition” value was 101%. With `COc1cccc(-c2cc(O)cc(CC[C@H]3CCCCN3)c2)n1` the “% Inhibition” value was 89%. In the case of `CC(C)c1ccc(-c2nc(CN3CCCCC3)cc(CN3CCCCC3)c2O)cc1`, the “% Inhibition” value is reported as 95%. With `COc1cc(C(=O)Nc2ccc3sc(NC(=O)c4cc(OC)c(OC)c(OC)c4)nc3n2)cc(OC)c1OC` the “% Inhibition” value was 67%. With `Cc1cc([C@H](Nc2ccccn2)c2cccnc2)c(NC(=O)c2ccccc2)s1` the “% Inhibition” value was 4%. In the case of `c1ccc2[nH]c(Nc3nc4ccccc4s3)nc2c1`, the “% Inhibition” value is reported as 14%. With `COc1ccc(-n2ncc3c(N)c4c(nc32)CCCC4=O)cc1` the “% Inhibition” value was 11%. For `COc1ccc(-c2noc([C@H](C)NC(=O)N3CCNC(=O)C3)n2)cc1OC`, the “% Inhibition” value was 6%. For `Cc1ccc(Cl)cc1N1CCN(C(=O)c2ccc3noc(-c4ccc(F)cc4)c3c2)CC1`, the “% Inhibition” value was -13%. With `COc1ccc2c(c1)OC13CCN(C)CC1C2C(C(=O)c1ccccc1OC)C(=O)N3` (configuration not stated) the “% Inhibition” value was 10%. In the case of `COc1ccc(-c2c[n+](-c3ccc(Cl)cc3)c3n2CCCCC3)cc1`, the “% Inhibition” value is reported as 57%. With `O=C(Nc1ccc(N2CCOCC2)c(F)c1)OCc1ccccc1` the “% Inhibition” value was 2%. For `O=C(Nc1cccc(C(F)(F)F)c1)C(Oc1ccccc1)Oc1ccccc1`, the “% Inhibition” value was -19%. For `CC(=O)Nc1ccc(NC(=O)CCC(C)C)cc1`, the “% Inhibition” value was -6%. `Cc1sc(NC(N)=O)nc1Cc1ccccc1` was tested, and the “% Inhibition” value was 10%. `C#CCn1ccc(O)c(Cc2ccccc2)c1=O` was tested, and the “% Inhibition” value was 14%. For `CCC1C(C(=O)NCCN(C)CCOC)CCN1C(=O)OC(C)(C)C` (configuration not stated), the “% Inhibition” value was 1%. With `O=S1(=O)CCN(OCc2ccc(Cl)cc2)CC1` the “% Inhibition” value was 15%. `CNCC(=O)Nc1ccccc1C(F)(F)F` was tested, and the “% Inhibition” value was -9%. With `CCn1c(C)c(C)c2cc(C(=O)Nc3cccc(S(=O)(=O)N4CCOCC4)c3)ccc21` the “% Inhibition” value was 4%. In the case of `Cc1cc(-c2ccccc2)nc2sc(-c3ccccc3)c([O-])[n+]12`, the “% Inhibition” value is reported as 5%. With `CCCc1noc([C@H]2CC(=O)N(c3ccccc3C)C2)n1` the “% Inhibition” value was 8%. With `CCC(CC)C(=O)Nc1cccc(O)c1` the “% Inhibition” value was 7%. For `Cc1cccc(NC(=O)Nc2cc(F)c3[nH]c(=O)ccc3c2)c1`, the “% Inhibition” value was -7%. With `CCOc1cc(-c2cc(-c3ccccc3O)nc3ccc4ccccc4c23)cc(Br)c1O` the “% Inhibition” value was 92%. `Cc1cccc(OC(=O)O[C@H]2c3nccnc3C(=O)N2c2ccc(Cl)cn2)c1` was tested, and the “% Inhibition” value was 16%. `COc1ccc(CCNCC(=O)Nc2c3c(nc4ccccc24)N(C)CC3)cc1OC` was tested, and the “% Inhibition” value was 6%. `COc1cccc(CNCCN2CCOCC2)c1OCc1ccc(Cl)cc1Cl` was tested, and the “% Inhibition” value was 11%. `COc1ccc(S(=O)(=O)N2CC[C@@H]3[C@@H](COCCN3Cc3ccccc3)C2)cc1` was tested, and the “% Inhibition” value was 0%. With `Cc1ccc(NC(=O)Nc2cccc(-c3ccc(N4CCN(C)CC4)nn3)c2)cc1C` the “% Inhibition” value was 13%. For `Cc1cccc2[nH]cc(CCNC(=O)N3CCC4CCC(C3)N4C)c12` (configuration not stated), the “% Inhibition” value was 11%. `O=C(NCc1cccc(F)c1)[C@H]1CCCN(c2nc3ccccc3n(Cc3ccccc3)c2=O)C1` was tested, and the “% Inhibition” value was 5%. In the case of `COc1ccc(CN2CCC(C(=O)NCCCN3CCOCC3)CC2)c(OC)c1`, the “% Inhibition” value is reported as 9%. With `O=C(Nc1ccc(N2CCOCC2)cc1)Nc1ccc(F)cc1F` the “% Inhibition” value was 7%. In the case of `COc1ccc2c(c1)CCN2S(=O)(=O)c1ccc2c(c1)OCCO2`, the “% Inhibition” value is reported as -4%. For `Cc1cccc(Nc2nc(-c3cnc(N4CCN(C)CC4)nc3C)cc(=O)[nH]2)c1`, the “% Inhibition” value was 4%. In the case of `C[C@]1(C(=O)O)Nc2ccccc2-c2nc(=O)c(-c3ccccc3)nn21`, the “% Inhibition” value is reported as 9%. With `C=CCN(CC=C)S(=O)(=O)c1ccc(S(=O)(=O)NC)cc1` the “% Inhibition” value was -10%. For `COc1ccc(-c2cc3c(N4CCN(Cc5ccc6c(c5)OCO6)CC4)nccn3n2)cc1OC`, the “% Inhibition” value was -2%. With `COc1ccccc1NC(=O)c1cnn2c3c(cnc12)CCCCC3` the “% Inhibition” value was 3%. In the case of `Cc1cc(C)cc([C@@H](O)CNC(=O)NCC(C)(C)c2ccncc2)c1`, the “% Inhibition” value is reported as 3%. In the case of `CCn1ccc([C@H](C)NC(=O)c2cc(-c3ccc(OC)cc3)nc3c2c(C)nn3C)n1`, the “% Inhibition” value is reported as 12%. `Clc1ccc(-c2onc3c2CCCC3)cc1` was tested, and the “% Inhibition” value was 9%. In the case of `O=C(NCC1CC12CCc1ccccc12)NC1CC2CCC1O2` (configuration not stated), the “% Inhibition” value is reported as 1%. With `O=C(Nc1cc(-c2onc3c2CCCC3)cc(C(F)(F)F)c1)c1cncc(Br)c1` the “% Inhibition” value was 95%. In the case of `COc1ccc2c(c1)[n+](CC(=O)c1ccc(-c3ccc(Br)cc3)cc1)c(CO)n2C`, the “% Inhibition” value is reported as 54%. With `Fc1ccc(COc2ccc3ccccc3c2CNc2ccc(Br)cc2)cc1` the “% Inhibition” value was 10%. `COc1ccc2cccc(NC(=O)c3cc(-c4cc(OC)c(OC)c(OC)c4)n[nH]3)c2n1` was tested, and the “% Inhibition” value was 51%. With `CCN(CC)C(=O)c1cnc2snc(C)c2c1N1CCC(C(=O)Nc2c(C)cc(C)cc2C)CC1` the “% Inhibition” value was 34%. For `COc1ccc(-c2cnn3c(-c4ccccn4)ccnc23)cc1OC`, the “% Inhibition” value was 4%. `O=C(Cn1c(Cc2ccc(Cl)cc2)nc2ccccc21)Nc1ccccc1` was tested, and the “% Inhibition” value was 9%. `Cc1cc(C)cc(-n2cc(C(=O)NCCCc3ccccc3)nn2)c1` was tested, and the “% Inhibition” value was 8%. For `Cc1noc(C)c1CN1CCNC(=O)CC1`, the “% Inhibition” value was -14%. For `FC(F)(F)c1cnc(-c2csc(NC3CCCCC3)n2)c(Cl)c1`, the “% Inhibition” value was 15%. For `CN1c2cc(C(=O)N3CCN(c4ccccc4Cl)CC3)ccc2C(=O)N2CCCC[C@H]21`, the “% Inhibition” value was 5%. In the case of `CNCCc1c(-c2ccccc2)[nH]n(-c2ccccc2)c1=O`, the “% Inhibition” value is reported as 69%. With `Cc1noc(C)c1C(=O)NC[C@H](O)Cn1ccccc1=O` the “% Inhibition” value was 6%. In the case of `CCC[C@H](C)c1nc(N2CCN(C(=O)Cc3ccc(OC)cc3)CC2)c2cnn(-c3ccccc3)c2n1`, the “% Inhibition” value is reported as 9%. `O[C@@H](Cc1ccc2ccccc2n1)c1ccccc1` was tested, and the “% Inhibition” value was -3%. For `CC1(C)c2ccccc2CCN1C(=O)CCc1ncc(-c2ccccc2)o1`, the “% Inhibition” value was 8%. With `CC(C)(C)OC(=O)N1CC(NC(=O)C2CC2c2ccccc2C(F)(F)F)C1` (configuration not stated) the “% Inhibition” value was -16%. For `CC(NCC(O)Cn1c(-c2ccccc2)c(-c2ccccc2)c2ccc3ccccc3c21)c1ccccc1` (configuration not stated), the “% Inhibition” value was 86%. `Brc1cc(Br)c2nc(-c3cnccn3)ccc2c1` was tested, and the “% Inhibition” value was 14%. For `Cn1c(-c2ccc(Cl)c(Cl)c2)c[n+](CC(=O)c2ccc(-c3ccccc3)cc2)c1N`, the “% Inhibition” value was 9%. In the case of `COc1ccc(-n2ncc3c(NCCNC(=O)c4ccccc4Cl)nc(C)nc32)cc1`, the “% Inhibition” value is reported as -27%. For `COc1ccc(Cl)cc1C(=O)Nc1cc(C2CC2)nn1-c1nc(C)cc(=O)[nH]1`, the “% Inhibition” value was 72%. With `CNC[C@H]1CCCN1C(=O)c1ccc(-c2noc(C(F)(F)F)n2)cc1` the “% Inhibition” value was 12%. For `CC(=O)NCCNC(=O)Nc1ccccc1N(C)C1CCCC1`, the “% Inhibition” value was -5%. With `COc1cc2c(cc1OC)CN(C(=O)c1cccc(N3C(=O)C(C)(C)CS3(=O)=O)c1)CC2` the “% Inhibition” value was 3%. In the case of `O=C(CC1CCOCC1)N1CCN(C(=O)c2ccco2)CC1`, the “% Inhibition” value is reported as -18%. For `COc1ccc(NC(=O)[C@@H](c2cc(OC)c(OC)c(OC)c2)N(Cc2ccccc2)C(=O)Cn2nnc3ccccc32)cc1`, the “% Inhibition” value was -15%. With `COC1(C)CN(c2cnc(C#N)cn2)C1` the “% Inhibition” value was 2%. In the case of `CN1CCC(N2CCN(Cc3ccc4cc(O)ccc4c3)CC2)CC1`, the “% Inhibition” value is reported as 92%. `COc1cc(CNCCN2CCOCC2)ccc1OCc1ccc(C)cc1` was tested, and the “% Inhibition” value was 10%. For `Cc1sc2ncnc(N3CCCCC3)c2c1C(=O)NCc1cccc(Cl)c1`, the “% Inhibition” value was 10%. `COc1ccc(-c2cc(C(=O)Nc3ncc[nH]3)n[nH]2)cc1OC` was tested, and the “% Inhibition” value was 22%. `COc1ccc(CCNC(=O)c2cc3c(=O)[nH]c(C)cn3n2)cc1OC` was tested, and the “% Inhibition” value was 8%. `CN(C(=O)c1n[nH]c2c1CCC2)[C@H]1CCCc2c1cnn2C` was tested, and the “% Inhibition” value was -4%.
